# Measurements from PubChem BioAssay AID504652 (National Center for Advancing Translational Sciences (NCATS), 2011).
# The whole screen tested about 360,000 compounds, of which about 11,000 (3.1%) were called active. Cut-off read from the data, not from the text of the source: active = activity change below about -30%; inactive = the rest. Many of the other results were omitted from the sample, so actives are more common in it than they were.
# Biological target: D(1A) dopamine receptor (Homo sapiens) (UniProt P21728)
# Assay: Antagonist of Human D 1 Dopamine Receptor: qHTS
# Settings: HEK293 TREx D1 cells, calcium flux, dopamine EC80; at 10 µM; active compounds read low
# Method in brief: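 Inducible Hek293 Trex D1 cells (tetracycline, overnight, 30 C). Calcium dye 30–90 min RT. Antagonist mode: EC80 dopamine added after 180 s compound read.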
# % is set by controls: 0 for no effect and ±100 for the full control effect.
# Chain of D(1A) dopamine receptor (Homo sapiens) (P21728 whole entry, looked up): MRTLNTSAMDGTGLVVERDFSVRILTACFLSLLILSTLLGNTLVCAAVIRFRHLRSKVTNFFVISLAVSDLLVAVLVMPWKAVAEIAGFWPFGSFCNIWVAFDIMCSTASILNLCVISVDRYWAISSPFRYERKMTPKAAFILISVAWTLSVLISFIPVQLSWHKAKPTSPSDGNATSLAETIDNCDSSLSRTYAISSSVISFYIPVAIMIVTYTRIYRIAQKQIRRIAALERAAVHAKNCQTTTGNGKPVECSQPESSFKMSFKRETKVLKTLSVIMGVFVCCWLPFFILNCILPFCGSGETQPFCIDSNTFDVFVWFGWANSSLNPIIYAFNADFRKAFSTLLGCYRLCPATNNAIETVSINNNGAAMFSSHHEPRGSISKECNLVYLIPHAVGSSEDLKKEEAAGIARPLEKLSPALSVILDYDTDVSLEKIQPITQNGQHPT
row,SMILES,"activity change, negative = inhibition"
1,COc1ccc(CCNC(=O)c2ccc(-n3c(C)cc4c3CCCC4)cc2)cc1OC,-15.3% (inactive)
2,CC(=O)O[C@H]1CC[C@@]2(C)[C@@H](CC[C@@H]3[C@@H]2CC[C@]2(C)[C@@H](C(C)(C)O)C[C@@H]32)C1,-15.9% (inactive)
3,CNC(=O)c1sc(Nc2ccc(OCc3ccccc3)cc2)nc1C,-6.26% (inactive)
4,CC(C)c1ccc(Cn2c(COc3ccccc3)nc3ccccc32)cc1,0.116% (inactive)
5,COc1ccc(C(=O)NC(=S)Nc2ccccc2N2CCN(S(C)(=O)=O)CC2)cc1OC,-7.6% (inactive)
6,CCCCCOc1ccc(CSC2=NCCN2)cc1[N+](=O)[O-],-42.1% (active)
7,O=C(NCCc1ccccc1)c1ccc2c(c1)N(Cc1ccc(F)cc1)C(=O)c1ccccc1S2(=O)=O,6.04% (inactive)
8,Cc1ccc(-c2cnc(C3CC3)o2)cc1S(=O)(=O)Nc1cccc(C)c1C,9.76% (inactive)
9,CCN(CC)c1cc(NC2CCCCC2)c2c3c(onc13)-c1ccccc1C2=O,8.94% (inactive)
10,COc1ccc(C(CCN(Cc2ccc(OC)c(OC)c2)C(=O)CCl)c2ccccc2)cc1 (stereo unspecified),0.248% (inactive)
11,Cn1c(=O)c2c(-c3ccccc3Br)n(Cc3ccccc3)cc2n(C)c1=O,-11.3% (inactive)
12,O=C(CSc1ccccc1)Nc1cccc(S(=O)(=O)N2CCOCC2)c1,-24.4% (inactive)
13,COc1cc(OC)c(NC(=O)N2CC3CCCN3c3ccccc32)cc1Cl (stereo unspecified),46.3% (inactive)
14,Cc1ccc(CNC(=O)CCNS(=O)(=O)c2ccc3c(c2)oc(=O)n3C)cc1,-2.95% (inactive)
15,Cc1ccc(Cl)cc1-n1ncc2c(N3CCC(C(N)=O)CC3)ncnc21,-13.9% (inactive)
16,Cc1cc(C)c(NC(=O)Cn2c(SCC(=O)NCc3ccccc3)nc3ccccc32)c(C)c1,2.9% (inactive)
17,O=C(CC1NCCc2ccccc21)Nc1cccc(Cl)c1 (stereo unspecified),-31.7% (active)
18,Cc1nn(Cc2ccccc2)c(C)c1CNC(=O)c1ccc(F)c(S(=O)(=O)N2CCOCC2)c1,-20.4% (inactive)
19,CN(C)CCN(C(=O)C1=COCCO1)c1nc2ccc(Cl)cc2s1,-46.4% (active)

row,SMILES,"activity change, negative = inhibition"
1,Cc1ccc(-c2onc(C)c2C)cc1S(=O)(=O)Nc1ccccn1,-4.41% (inactive)
2,COc1cccc(Cn2c(SCc3ccc(C(=O)N4CCC(C)CC4)cc3)nc3ccncc32)c1,-10.8% (inactive)
3,Cc1ccc(S(=O)(=O)c2nc(NCCCn3ccnc3)sc2Cl)cc1,8.73% (inactive)
4,CCN(CC)CCn1c(N)c(S(=O)(=O)c2ccccc2)c2nc3ccccc3nc21,-52.8% (active)
5,Cc1cc(/C=C(/C#N)C(=O)Nc2ccc(Cl)cc2)c(C)n1-c1cccnc1,-14.3% (inactive)
6,Cc1ccc(O)c(NC(=O)CCS(=O)(=O)c2nc(-c3ccc4c(c3)OCO4)cc(C(F)(F)F)n2)c1,-20.8% (inactive)
7,CCN(C(=O)CN1C(=O)/C(=C/c2ccc(F)cc2)SC1=S)C1CCS(=O)(=O)C1 (stereo unspecified),6.56% (inactive)
8,N#Cc1ccc(-c2cccs2)nc1SCc1ccc(Br)cc1,-3.69% (inactive)
9,O=C(Nc1ccccc1)C1CCN(C(=O)c2ccc(Br)cc2)CC1,-21.4% (inactive)
10,CC(C)CNS(=O)(=O)c1ccc(CCC(=O)NCc2ccc(Cl)cc2)cc1,3.95% (inactive)
11,COc1ccccc1CNC(=O)CCn1c(=O)c2ccccc2n(CC(=O)Nc2ccc(Br)cc2F)c1=O,0.197% (inactive)
12,COc1ccc(-c2onc(C)c2C)cc1S(=O)(=O)NCCc1ccccc1,-3.85% (inactive)
13,CC(C)CC(NS(=O)(=O)c1ccc2c(c1)oc(=O)n2C)C(=O)NCc1ccccc1Cl (stereo unspecified),14.8% (inactive)
14,COc1ccc(C(=O)OCC(=O)c2ccc(Cl)s2)c(OC)c1OC,-34.5% (active)
15,Cc1ccc(CN2COc3cc(C)c4c(oc(=O)c5ccccc54)c3C2)cc1,3.2% (inactive)
16,c1ccc(C2CNCc3c2ccc2ccccc32)cc1 (stereo unspecified),-39.2% (active)
17,COc1ccc(N(CC(=O)NC2CCCCC2)S(=O)(=O)c2c(C)[nH]c(=O)[nH]c2=O)cc1,-34% (active)
18,CCOCCCNC(=O)c1c(NC(=O)Cc2coc3c(C)c(C)ccc23)sc2c1CCC2,11.9% (inactive)
19,Cc1ccc(N(CC(=O)NCc2ccc(Cl)cc2)S(=O)(=O)N(C)C)cc1,27% (inactive)

row,SMILES,"activity change, negative = inhibition"
1,Cc1ccccc1OCc1nc2c3cnn(-c4ccccc4F)c3ncn2n1,3.88% (inactive)
2,CCOc1cc(C2C(C(=O)c3ccco3)=C(O)C(=O)N2Cc2ccccc2)ccc1O (stereo unspecified),9.97% (inactive)
3,Cc1oc2cc([N+](=O)[O-])c(O)c([N+](=O)[O-])c2c1C(=O)c1ccc(Br)cc1,-36.4% (active)
4,COc1ccc(C(=O)N2CCC(c3nc4ccccc4o3)CC2)cc1,4.96% (inactive)
5,CC(=O)Nc1ccc(NS(=O)(=O)c2ccc3c(c2)NC(=O)CC(=O)N3)cc1,19.3% (inactive)
6,CC(C)Oc1ccc(CNC(=O)C2CCN(c3nc4ccccc4n(C)c3=O)CC2)cc1,18.8% (inactive)
7,Nc1nc(NC(=O)/C=C/c2ccccc2)nn1-c1ccccc1,-60.9% (active)
8,O=C(NCc1ccccc1Cl)c1cccn1-c1nnc(N2CCCCC2)s1,-10.7% (inactive)
9,CC(C)(C)NC(=O)/C(=C/c1cccnc1)NC(=O)c1ccco1,-13.6% (inactive)
10,CCn1cc2nc(SCc3ccccc3Cl)n(CCc3ccccc3)c(=O)c2n1,19.6% (inactive)
11,Cc1ccc(C(=O)CS(C)(=O)=O)cc1,-33.3% (active)
12,CSCCC(NC(=O)c1ccccc1)C(=O)N1CCN(Cc2ccc(Cl)cc2)CC1 (stereo unspecified),18.2% (inactive)
13,Cc1ccc2nc(CNC(=O)c3ccccc3)[nH]c2c1,2.33% (inactive)
14,CC1CCC(N2CC(=O)N(CCC3=CCCCC3)C(c3ccc(F)cc3)C2=O)CC1 (stereo unspecified),-13.9% (inactive)
15,O=C(NCCc1ccc(Cl)cc1)c1ccc2nc(CCc3ccccc3)oc2c1,-1.03% (inactive)
16,CCOc1cccc2c1N[C@@H](c1ccc(C(=O)O)cc1)[C@H]1CC=C[C@@H]21,-19.7% (inactive)
17,COC(=O)c1ccccc1NC(=O)CSc1nnnn1C,-7.79% (inactive)
18,COc1ccc(-c2noc(CSc3nc(C)cc(=O)[nH]3)n2)cc1OC,12.5% (inactive)
